# NS1 function inh – influenza NS1 inhibition | Potency, µM (doses to about 46.1 µM), without a hit: top-dose activity, positive = more growth | 0.4% of 270,000 active; calls by dose curve; note: potency is the fitted concentration of half-maximal effect; actives are rising curves; nearly all actives have a fitted effect of over 50% in size
#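 A cell-based growth assay was used: compounds that relieve NS1-induced slow growth of budding yeast raise OD600. Assay medium was yeast nitrogen base with ammonium sulphate and -URA supplement, pH 6.0, with 2% galactose.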
# Pf growth 96h – P. falciparum growth inhibition at 96 hour, primary screen for plastid delayed-death inhibitors | P. falciparum luciferase reporter growth, 96 h | 6.9% of 320,000 active | Potency, µM (series often up to 28.7 µM), for the others: at the top dose activity change, negative = inhibition, hits mostly inhibitors | AID 504834; note: potency is the fitted concentration of half-maximal effect; % is set by controls: 0 for no effect and ±100 for the full control effect
#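 Luminescence readout: decreased luciferase signal marks inhibited growth of reporter-expressing P. falciparum in infected red cells (2% hematocrit, 0.05% parasitemia final), exposed to compound two generations (96 h, 37 C, 5% CO2).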
# CHX counter – counter-screen for Shiga toxin inhibitors: cycloheximide protein synthesis inhibition | cell reporter, cycloheximide protein synthesis inhibition counterscreen | max response, % | AID 2314 | 12% of 300,000 active; in the data active = max response mostly above about 13%, no sharp cut-off; inactive = mostly below about 14%; note: read at 38.3 µM for the half of the compounds with a filed dose; 0% is about no effect
# Pf growth 48h – P. falciparum growth inhibition at 48 hours (one generation); P. falciparum luciferase growth in erythrocytes, 48 h; Potency, µM (series often up to 28.7 µM), inactives show top-dose activity change, negative = inhibition, actives largely listed as inhibitors; 5.9% of 310,000 active; AID 504832; note: potency is the fitted concentration of half-maximal effect; % is set by controls: 0 for no effect and ±100 for the full control effect
#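 Read-out is firefly luciferase luminescence from an integrated reporter in P. falciparum, so falling signal marks reduced parasite growth. Infected erythrocytes were at 2% hematocrit and 0.1% parasitemia (final) in Albumax-supplemented RPMI 1640.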
# Shiga toxin inh – blocks Shiga toxin action in Vero cells; inhibition, % at 38.7 µM; Vero cells, Shiga toxin protein synthesis inhibition reporter; 9.2% of 290,000 active; in the data active = inhibition mostly above about 28%, no sharp cut-off; inactive = mostly below about 43%; note: 0% is about no effect
# Active calls of the source: *; ? = inconclusive; · = not tested or not shown; + = active, no number; ! = not confirmed by another sample; [ ] = remark or other dose. In the library only some 21% were active in any assay of this set; here they are far more common. Unless noted, calls come from the whole dose curve; as a rule, active = well fitted inhibition curve with a large enough effect; inconclusive = small, poorly fitted or top-dose-only effect, or another doubt; inactive = no such curve, though single readings can be large or run the other way.
SMILES,NS1 function inh,Pf growth 96h,CHX counter,Pf growth 48h,Shiga toxin inh
CC/C(=N\NC(=O)c1ccccc1Cl)c1c(O)n(C2CCCCC2)c(=O)[nH]c1=O,-31.6%,?,13.7*,10.6%,11.8
Cc1cc(C(=O)CSC(C)c2nc3ccccc3c(=O)[nH]2)c(C)n1C (stereo unspecified),-1.6%,·,3.6,-6.8%,-2.9
COc1ccc(COc2cccc3ccc(C)nc23)cc1F,-27.6%,-7.7%,-5.1,-3.8%,21.8
COC(=O)C1=C(c2cccc3c2S(=O)(=O)c2ccccc2-3)C[C@@H]2CC[C@H]1N2C(=O)N1CCc2cc(OC)c(OC)cc2C1,·,?,·,3.7µM*,·
CCCCC(=O)NC(=S)Nc1ccccc1N1CCCCC1,-26.4%,?,-1.5,?,0.8
Cc1cc(-c2nnc(SCC(=O)Nc3ccccc3Cl)n2C)no1,-5.4%,?,-1.4,-23.4%,14.8
NC(=O)C1CCN(C(=O)CCSc2ccccc2)CC1,8.4%,-23.1%,20.2*,178.7%,43.8*
C#CCN(C)CCCOc1ccc(Cl)cc1Cl,-15.6%,4.5%,27.5*,33.3%,80.6*
O=C(/C=C/c1ccccc1[N+](=O)[O-])NCCCN1CCCC1=O,0.7%,-12.9%,16.8,7.2%,-19.4
COc1ccc([C@@H]2C[C@H](c3ccccc3)Oc3cc(OC)c(OC)c(OC)c32)cc1,0.9%,?,-1.6,9.28µM*,-4.0
O=C(C(=O)N1CCN(c2ccccc2)CC1)c1cn(CC(=O)N2CCCCCC2)c2ccccc12,?,?,-2.7,9.28µM*,6.8
Cc1ccc(/C=C2\SC(N3CCCC3)=NC2=O)cc1,-39.1%,20.5%,6.7,?,28.0
COc1ccccc1OCC(O)CN1C(=O)NC(C)(C)C1=O (stereo unspecified),4.8%,?,-7.4,·,-7.2
Cc1noc(NS(=O)(=O)c2ccc(N/C=C\C(=O)c3ccc(F)cc3)cc2)c1C,-39.6%,-44.9%[1.15 µM],61.0*,11.2%,90.0*
CCOc1ccc(CN2CCN(Cc3cccn3-c3nccs3)CC2CCO)cc1 (stereo unspecified),2.3%,?,-3.4,?,16.6
CCn1c(=O)c(=O)[nH]c2cc(C(=O)N(C)Cc3ccc(OC)c(F)c3)ccc21,11.2%,?,-5.7,-13.5%,-2.6
CC(C)Cn1c(SCC(=O)NCc2ccc(Cl)cc2)nnc1-c1cccc(S(=O)(=O)N2CCOCC2)c1,-3.3%,9.28µM*,1.2,?,-14.0
COc1ccc(CN2CCC3C=CCC(C(=O)O)C3C2=O)cc1OC (stereo unspecified),·,·,-3.7,·,-4.4
O=C(CSc1ncccc1C(=O)Oc1ccccc1Cl)Nc1ccccc1Cl,·,·,19.7,·,64.4*
Fc1ccc(-c2nc(-c3cccs3)no2)cc1,-6.7%,123.7%,44.4*,157.2%,127.0*
COc1cc(/C=C/[N+](=O)[O-])ccc1OC(=O)/C=C/c1ccc(F)cc1,24.3%,89.7%,-3.1,-0.9%,·
Cc1ccccc1CC(=O)Nc1ccc(C(=O)N2CCCC2)cc1,5.7%,9.7%,25.3*,-5.1%,45.6
O=C(COC(=O)c1ccc2c(c1)S(=O)(=O)N=C1CCCCCN12)NCc1cccs1,2.2%,33.3%,1.3,5.9%,10.7
CCCC(=O)NC(=S)Nc1cccc(Cl)c1N1CCCCC1,-9.4%,8.28µM*,-0.7,7.38µM*,-3.0
COc1ccc(C2(CNC(=O)c3ccc(OC)c([N+](=O)[O-])c3)CCOCC2)cc1OC,3.4%,2.33µM*,-3.4,-7.9%,-16.1
SMILES,NS1 function inh,Pf growth 96h,CHX counter,Pf growth 48h,Shiga toxin inh
CCC(=O)Nc1nc2ccccc2n1Cc1ccc(Cl)cc1,-50.4%,106.1%,-1.9,?,45.4
CCN1CCc2nc(NC(=O)CC(c3ccccc3)c3ccccc3)sc2C1,17.4%,10.4µM*,-3.7,5.86µM*,-1.5
CSCCC(NS(=O)(=O)c1ccccc1)C(=O)OC(C)C(=O)Nc1ccc(Cl)cn1 (stereo unspecified),·,-21.2%,·,8.4%,·
CC(C)(C)C(=O)Cn1ncc(N2CCCC2)c(Br)c1=O,2.8%,275.8%,36.3*,124.9%,138.0*
O=C(/C=C/c1ccc([N+](=O)[O-])cc1)N1CCN(c2ccccc2F)CC1,7.8%,20.7%,14.9*,21.1%,46.0*
Cc1ccc(OCC(=O)N2CCN(Cc3ccc4c(c3)OCO4)CC2)cc1,·,-1.0%,-0.7,17.8%,-1.1
CCC(C(=O)NCCc1ccco1)n1nc(C)c2c(C)n(-c3ccccc3)nc2c1=O (stereo unspecified),7.1%,13.9%,-2.6,-4.6%,-2.3
COc1ccccc1N1CCN(C(=O)CCc2nnc3ccc(N4CCC(C)CC4)nn23)CC1,-11.1%,-19.0%,-1.8,10.4µM*,-7.7
CC(C)c1ccc(/C=C2\SC(N3CCCC3)=NC2=O)cc1,-1.2%,3.7µM*,-0.4,?,6.8
CC(C)(C)n1nc2c(c1NC(=O)Cc1ccc(F)cc1)CSC2,9.8%,10.4µM*,-8.2,·,-15.1
Nc1cc2c(nc3c4ccccc4c(N)cc3[n+]2-c2cccc3ccccc23)c2ccccc12 (tested in a mixture with another compound),-15.3%,·,·,·,·
Cc1oc(-c2ccc(-c3ccccc3)cc2)nc1CN(CCO)C(C)C,-11.6%,?,37.2*,158.7%,32.5
COc1ccc(S(=O)(=O)NCC2CCC(C(=O)NCCCN3CCCC3=O)CC2)cc1 (stereo unspecified),-5.5%,0.0%,-1.9,9.4%,15.2
O=C(Nc1nc2cc3c(cc2s1)OCCO3)c1cccs1,-44.8%,13.8%,26.8*,14.5%,12.5
CN1C[C@@H]2C(c3ccccc3)C3(c4ccccc4)CC2(C3)[C@H]1c1ccccc1 (stereo partly specified),7.2%,?,-2.0,?,-9.8
O=C(NCc1cccnc1)C(Cl)(Cl)Cl,0.9%,3.7µM*,-3.9,-13.3%,-6.5
COc1ccc(/C=C2\SC(=O)N(CC(=O)NC3CCS(=O)(=O)C3)C2=O)cc1 (stereo unspecified),7.2%,110.3%,-5.5,48.0%,-5.7
CCCC(=O)Nc1ccc(C(=O)NNC(=S)NC(=O)c2cccs2)cc1,-17.0%,7.9%,-2.0,33.2%,-6.6
Cc1ccnc(N/N=C/c2ccco2)n1,-0.8%,90.8%,41.1*,·,46.6
COc1ccc(OCC#CCN2CCNCC2)cc1,-9.3%,1.85µM*,10.6,15.5%,17.1
COc1cccc(-c2nc(-c3ccccc3)no2)c1,-63.3%,?,36.7*,270.7%,63.0*
O=C(Cc1ccc(Cl)cc1)Nc1ccc(-c2nnc(-c3ccco3)o2)cc1,-23.3%,74.6%,-1.9,?,14.8
CC(C)N(C(=O)Cn1c(-c2ccccc2Cl)nc2ccccc21)c1ccccc1,-16.9%,?,8.7,?,-6.2
O=C1CCc2cc(S(=O)(=O)NC3CCCCC3)ccc2N1,·,?,·,-21.6%,·
CCN(C(=O)c1cccs1)c1nnc(-c2ccncc2)s1,-9.7%,5.3%[5.75 µM],15.6*,-104.4%,+

# Screens as filed in PubChem.
